In PMC5540273 (PLoS ONE, 2017):

Each molecule was assayed on QSK. Conditions: concentration: 1 μM,replicates: in singlicate; n = 1.
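Also: KINOMEscan kinase panel screen.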

| SMILES | %Inh |
| --- | --- |
| O=C(Nc1ccccc1)c1cccc(Oc2ccc3nccn3n2)c1 | 0% |
| Cc1ccc(CC(=O)N2CCc3cc(-c4cn(C)c5ncnc(N)c45)ccc32)cc1 [GSK2634758] | 0% |
| COC(=O)c1cccc(NC(=O)NC2CCN(c3ccnc(NCc4ccc(F)cc4)n3)CC2)c1 [GSK1379860] | 9% |
| Cc1n[nH]c2cc(Nc3ccnc(Nc4cccc(CN5CCOCC5)c4)n3)ccc12 [GW682569] | 0% |
| CCN1CCN(CCCC(=O)Nc2n[nH]c3nc(-c4ccc(O)cc4)c(Br)cc23)CC1 [SB-731579] | 50% |
| COc1ccc(Nc2nccc(N3CCC(NC(=O)c4cccc(C#N)c4)C3)n2)cc1 (stereo not shown) [GSK1379730] | 2% |
| C[C@@H](Oc1cc(-n2cnc3cc(-c4ccncc4)ccc32)sc1C(N)=O)c1ccccc1Cl [GSK479719] | 9% |
| Cc1nnc(-c2ccc3occ(-c4ccc(S(C)=O)cc4)c3n2)o1 (stereo not shown) | 0% |
| Cn1cc(-c2cccc3c(N)c(C(N)=O)nnc23)cn1 | 3% |
| Cl.Nc1n[nH]c2cc(-c3ccccn3)ccc12 [GSK2189892] | 0% |
| COc1cccc(CNC(=O)NC2CCN(c3ccnc(Nc4cc(OC)c(OC)c(OC)c4)n3)C2)c1 (stereo not shown) [GSK1379765] | 0% |
| Cc1ccc(C(=O)Nc2ccc(Oc3ccc4nc(NC(=O)C5CC5)cn4c3)c(F)c2)c(=O)n1-c1ccccc1 | 0% |
| Cc1cccc2c(-c3ccncc3)c(-c3ccc(F)cc3)nn12.Cl [GW461487] | 15% |
| C[C@@H](Oc1cc(-n2cnc3ccc(-c4ccncc4)cc32)sc1C(N)=O)c1ccccc1Cl [GSK483724] | 0% |
| CNC(=O)c1ccccc1Nc1nc(Nc2cccc(CS(C)(=O)=O)c2)ncc1C.O=CO [GSK1520489] | 22% |
| COc1cc2c(Nc3ccc(NC(=O)c4ccccc4)cc3)ncnc2cc1OCCCN1CCOCC1 [GSK301329] | 18% |
| O=C(Nc1ccc(Oc2ccc3nc(NC(=O)C4CC4)cn3n2)c(F)c1)c1cccn(-c2ccccc2)c1=O | 0% |
| COc1cc(Nc2nccc(N3CCC(NC(=O)c4cccc(C#N)c4)C3)n2)cc(OC)c1OC (stereo not shown) [GSK1379751] | 0% |
| CC(C)S(=O)(=O)N1CCN(Cc2ccc3c(c2)nc(NC(=O)c2ccsc2)n3C[C@H](O)c2ccccc2)CC1 [GW635815] | 3% |

| SMILES | %Inh |
| --- | --- |
| Cn1ccc2ncnc(Oc3ccc(NC(=O)Nc4cccc(C(F)(F)F)c4)c(F)c3)c21 | 0% |
| Cc1ccc2c(-c3ccnc(Nc4ccc(C(F)(F)F)cc4)n3)cnn2n1 [GW819776] | 14% |
| C[C@@H]1CNc2c(sc3ccc4nc(-c5ccncc5)ccc4c23)C(=O)N1 | 0% |
| Cn1ccc2ncnc(Oc3ccc(NC(=O)Nc4cccc(C(F)(F)F)c4)c(Cl)c3)c21 | 0% |
| COc1cccc(OC)c1C(=O)Nc1cccc(-c2nn3ccccc3c2-c2ccnc(Nc3cccc(F)c3)n2)c1 [GSK361065] | 0% |
| CN1CCN(CCCNc2nccc(-c3c(-c4ccc(F)cc4)nn4cc(C(N)=O)ccc34)n2)CC1 [GW622475] | 30% |
| CCCC(=O)Nc1n[nH]c2ncccc12 [SB-601436] | 0% |
| Cn1ccc2ncnc(Oc3ccc(NC(=O)Nc4cc(C(C)(C)C)on4)c(Cl)c3)c21 | 0% |
| Cl.c1ccc(Oc2ccc(Nc3ccnc4cc(-c5ccc(CN6CCNCC6)o5)ccc34)cc2)nc1 [GW567142] | 0% |
| CC(=O)Nc1ccc(-c2cc3ncnc(SCC(=O)O)c3s2)cc1 | 1% |
| Cc1ccc(Nc2ccnc(Nc3ccc4c(c3)CS(=O)(=O)C4)n2)cc1O.Cl [GW579362] | 9% |
| COc1cccc(C2=C(Nc3cccc(Cl)c3)C(=O)NC2=O)c1 [SB-341556] | 3% |
| OCCn1cc(-c2cnc3nnn(Cc4ccc5ncccc5c4)c3n2)cn1 | 0% |
| Cn1ccc2ncnc(Oc3ccc(NC(=O)Nc4cncc(C(F)(F)F)c4)c(Cl)c3)c21 | 0% |
| CN(c1cccc(CNc2nc(Nc3ccc4c(c3)CC(=O)N4)ncc2C(F)(F)F)c1)S(C)(=O)=O | 0% |
| Cl.Cl.NC[C@H](CC1CCCCC1)NC(=O)c1ccc(-c2ccnc3[nH]ccc23)s1 [GSK1581428] | 9% |
| N#Cc1cccc(C(=O)NC2CCN(c3ccnc(Nc4ccc(F)cc4)n3)C2)c1 (stereo not shown) [GSK1379708] | 0% |
| c1ccc(Oc2ccc(Nc3ccnc4ccc(-c5ccccn5)cc34)cc2)cc1 [GW407034] | 14% |
